Experimental findings from PubChem BioAssay (EPA / NIEHS) are described below.

Read-out in experiment [1]: solute carrier (SLCO1B1), SLCO1B1 (gene 10599)
The experiment is described as follows: LTEA_HepaRG_SLCO1B1: Life Technologies and Expression Analysis (LTEA) Assay for solute carrier (SLCO1B1) using HepaRG (AID 2283530). The settings on record: mRNA level, 48 h; actives raise or lower the signal. The essentials:
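Differentiated human HepaRG cells, plated 48 h, switched to serum-free induction medium and exposed in duplicate for 48 h to 8 half-log concentrations (top 100 uM) in 0.5% DMSO. SLCO1B1 mRNA by TaqMan qRT-PCR, normalized to ACTB/GAPDH/POLR2A.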

Read-out in experiment [2]: sulfotransferase 2A1 (SULT2A1), SULT2A1 (gene 6822)
The experiment is described as follows: LTEA_HepaRG_SULT2A1: Life Technologies and Expression Analysis (LTEA) Assay for sulfotransferase 2A1 (SULT2A1) using HepaRG (AID 2283531). The settings on record: mRNA level, 48 h; actives raise or lower the signal. Summed up:
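Differentiated human HepaRG cells in serum-free induction medium were exposed for 48 h to eight half-log concentrations (top 100 uM, 0.5% DMSO). SULT2A1 mRNA was measured by qRT-PCR, normalized to ACTB, GAPDH and POLR2A, and fitted bidirectionally against DMSO.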

Read-out in experiment [3]: Transforming Growth Factor (TGFA), TGFA (gene 7039)
The experiment is described as follows: LTEA_HepaRG_TGFA: Life Technologies and Expression Analysis (LTEA) Assay for Transforming Growth Factor (TGFA) using HepaRG (AID 2283532). The settings on record: mRNA level, 48 h; actives raise or lower the signal. Summed up:
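qRT-PCR read-out of TGFA transcript, normalized to three housekeeping genes, fitted bidirectionally against 0.5% DMSO baseline. Human HepaRG cultures received chemicals for 48 h at eight half-log concentrations, top 100 uM.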

Read-out in experiment [4]: Transforming Growth Factor (TGFB1), TGFB1 (gene 7040)
The experiment is described as follows: LTEA_HepaRG_TGFB1: Life Technologies and Expression Analysis (LTEA) Assay for Transforming Growth Factor (TGFB1) Transporter using HepaRG (AID 2283533). The settings on record: mRNA level, 48 h; actives raise or lower the signal. Summed up: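 Differentiated human HepaRG cells in serum-free induction medium were exposed in duplicate for 48 h to eight concentrations (top 100 uM, half-log steps, 0.5% DMSO). TGFB1 mRNA was quantified by qRT-PCR, normalized to ACTB, GAPDH, POLR2A, and fitted bidirectionally against DMSO.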

Read-out in experiment [5]: TIMP1, TIMP1 (gene 7076)
The experiment is described as follows: LTEA_HepaRG_TIMP1: Life Technologies and Expression Analysis (LTEA) Assay for TIMP1 using HepaRG (AID 2283534).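 Also: TaqMan qRT-PCR signal normalized to ACTB GAPDH and POLR2A housekeeping genes.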 The settings on record: mRNA level, 48 h; actives raise or lower the signal. The essentials:
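Differentiated human HepaRG cells in serum-free induction medium were exposed 48 h to chemicals (8 half-log concentrations, top 100 uM, 0.5% DMSO). TIMP1 mRNA was quantified by TaqMan qRT-PCR, normalized to ACTB/GAPDH/POLR2A; bidirectional fit versus DMSO.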

Read-out in experiment [6]: Tumor necrosis factor receptor 1 (TNFRSF1A), TNFRSF1A (gene 7132)
The experiment is described as follows: LTEA_HepaRG_TNFRSF1A: Life Technologies and Expression Analysis (LTEA) Assay for Tumor necrosis factor receptor 1 (TNFRSF1A) using HepaRG (AID 2283535). The conditions noted are these: mRNA level, 48 h; actives raise or lower the signal. The essentials: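 Differentiated human HepaRG cells were exposed in duplicate for 48 h in serum-free induction medium to eight concentrations (top 100 uM, half-log steps, 0.5% DMSO). TNFRSF1A mRNA was quantified by qRT-PCR, normalized to ACTB, GAPDH and POLR2A, then fitted bidirectionally against DMSO.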

Read-out in experiment [7]: Cellular tumor antigen p53 (Homo sapiens) (UniProt P04637)
The experiment is described as follows: LTEA_HepaRG_TP53: Life Technologies and Expression Analysis (LTEA) Assay for Tumor Protein P53 (TP53) using HepaRG (AID 2283537). The conditions noted are these: mRNA level, 48 h; actives raise or lower the signal. Summed up: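 Gain or loss of TP53 mRNA signal is scored relative to 0.5% DMSO after 48 h chemical treatment of HepaRG liver cells, tested in duplicate at eight half-log concentrations up to 100 uM.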

Read-out in experiment [8]: UDP glucuronosyltransferase (UGT1A1), UGT1A1 (gene 54658)
The experiment is described as follows: LTEA_HepaRG_UGT1A1: Life Technologies and Expression Analysis (LTEA) Assay for UDP glucuronosyltransferase (UGT1A1) using HepaRG (AID 2283538). The conditions noted are these: mRNA level, 48 h; actives raise or lower the signal. Summed up: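 mRNA induction or loss of UGT1A1, by TaqMan qRT-PCR, in duplicate HepaRG wells after 48 h exposure to half-log dilutions topping at 100 uM; DMSO (0.5%) served as baseline.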

Read-out in experiment [9]: UDP glucuronosyltransferase (UGT1A6), UGT1A6 (gene 54578)
The experiment is described as follows: LTEA_HepaRG_UGT1A6: Life Technologies and Expression Analysis (LTEA) Assay for UDP glucuronosyltransferase (UGT1A6) using HepaRG (AID 2283539). The settings on record: mRNA level, 48 h; actives raise or lower the signal. The essentials: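 Human HepaRG cells were dosed for 48 h in serum-free induction medium with 0.5% DMSO vehicle, eight-point half-log series from 100 uM, in duplicate. UGT1A6 mRNA was measured by qRT-PCR, normalized to ACTB, GAPDH, POLR2A, and fitted bidirectionally against DMSO.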

Experiment [10] is described as follows: LTEA_HepaRG_LDH_cytotoxicity: Cytotoxicity Assessment in the Life Technologies and Expression Analysis (LTEA) Assay (AID 2283563; active = hit-call score of the fitted dose curve at least 0.9, where 1 is the maximum;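 as to AC50: LDH activity released into spent culture medium as a marker of cell death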). Summed up: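 Differentiated human HepaRG cells, plated 48 h beforehand, were switched to serum-free induction medium and exposed for 48 h to eight half-log concentrations (top 100 uM) in 0.5% DMSO. LDH was measured in spent medium; activity was fitted relative to DMSO vehicle.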

A short description of experiment [11]: TOX21_p53_BLA_p2_viability: Viability Assessment in the Tox21 HCT-116 p53 Agonism Beta-lactamase Assay, Phase 2 (AID 2283591; active = hit-call score of the fitted dose curve at least 0.9, where 1 is the maximum;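 also: compound exposure lasted 16 h at 37 °C; actives lower the ATP signal meaning cytotoxicity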). The essentials: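 HCT116 p53-bla cells, 4000/well, dosed after 5 h plating (217-fold dilution of DMSO stocks) and incubated 16 h at 37C. Viability taken as cellular ATP by CellTiter-Glo luminescence after 30 min RT; signal loss marks cytotoxicity.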

The nature of experiment [12]: TOX21_p53_BLA_p3_viability: Viability Assessment in the Tox21 HCT-116 p53 Agonism Beta-lactamase Assay, Phase 3 (AID 2283593; active = hit-call score of the fitted dose curve at least 0.9, where 1 is the maximum;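 also: cells exposed to compound for 16 h before reading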). Summed up:
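HCT116 cells, 4000/well, dosed 5 h after plating by pin transfer (217-fold dilution from DMSO stock) and incubated 16 h at 37C, 5% CO2. Viability read as ATP luminescence with CellTiter-Glo after 30 min at room temperature.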

The nature of experiment [13]: TOX21_p53_BLA_p4_viability: Viability Assessment in the Tox21 HCT-116 p53 Agonism Beta-lactamase Assay, Phase 4 (AID 2283597; active = hit-call score of the fitted dose curve at least 0.9, where 1 is the maximum;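 also: hits lower the luminescence signal meaning cytotoxicity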). Summed up: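 Cytotoxicity was inferred from loss of CellTiter-Glo luminescence. HCT116 cells had been dosed with compounds after 5 h plating, incubated 16 h at 37C and 5% CO2, and exposed to the CCF4-AM substrate for 2 h.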
Experiment [14] deals with Cellular tumor antigen p53 (Homo sapiens) (UniProt P04637). The experiment is described as follows: TOX21_p53_BLA_p5_ratio: Tox21 HCT-116 p53 Agonism Beta-lactamase Assay, Ratio, Phase 5 (AID 2283599; active = hit-call score of the fitted dose curve at least 0.9, where 1 is the maximum). The essentials: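 HCT-116 p53-bla cells (4000/well) plated 5 h, dosed with compound (217-fold DMSO dilution) for 16 h at 37 C; CCF4-AM substrate 2 h at room temperature. Activity is the 460/530 nm emission ratio (405 nm excitation), fitted in gain-of-signal direction versus DMSO.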
Sequence of Cellular tumor antigen p53 (Homo sapiens) (P04637 whole entry, looked up): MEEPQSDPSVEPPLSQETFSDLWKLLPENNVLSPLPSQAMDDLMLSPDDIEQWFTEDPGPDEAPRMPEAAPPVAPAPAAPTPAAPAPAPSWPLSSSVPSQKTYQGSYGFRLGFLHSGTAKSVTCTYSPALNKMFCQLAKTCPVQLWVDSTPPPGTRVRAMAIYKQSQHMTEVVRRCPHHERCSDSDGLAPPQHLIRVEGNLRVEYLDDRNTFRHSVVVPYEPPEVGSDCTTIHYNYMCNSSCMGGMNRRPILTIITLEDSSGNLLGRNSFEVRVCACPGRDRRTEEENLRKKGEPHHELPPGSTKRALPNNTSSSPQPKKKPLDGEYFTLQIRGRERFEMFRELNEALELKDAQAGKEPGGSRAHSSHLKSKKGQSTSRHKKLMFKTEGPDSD

The nature of experiment [15]: TOX21_p53_BLA_p5_viability: Viability Assessment in the Tox21 HCT-116 p53 Agonism Beta-lactamase Assay, Phase 5 (AID 2283600; active = hit-call score of the fitted dose curve at least 0.9, where 1 is the maximum). The essentials: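 Luciferase-coupled ATP quantitation of cells treated for 16 h (37C, 5% CO2) with test chemicals delivered in DMSO via a 217-fold dilution; 4000 cells/well; reagent incubated 30 min at room temperature before luminescence reading.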

Read-out in experiment [16]: X-box binding protein 1 (XBP1), XBP1 (gene 7494)
The experiment is described as follows: LTEA_HepaRG_XBP1: Life Technologies and Expression Analysis (LTEA) Assay for X-box binding protein 1 (XBP1) using HepaRG (AID 2283540). The settings on record: mRNA level, 48 h; actives raise or lower the signal. Summed up: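 Differentiated human HepaRG cells in serum-free induction medium were exposed in duplicate for 48 h to eight half-log concentrations up to 100 uM in 0.5% DMSO. XBP1 mRNA was quantified by qRT-PCR, normalised to ACTB, GAPDH and POLR2A, with bidirectional fitting against DMSO.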

A short description of experiment [17]: ATG_XTT_Cytotoxicity: Cytotoxicity Assessment in the Attagene TRANS-FACTORIAL HepG2 Assay (AID 2283584; active = hit-call score of the fitted dose curve at least 0.9, where 1 is the maximum). Summed up:
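HepG2 human liver cells, transiently transfected with multiple GAL4-UAS reporter units, were dosed and read at 24 h by XTT as cell number. Loss of signal was fitted relative to DMSO negative control baseline.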

For experiment [18], the target named is Cellular tumor antigen p53 (Homo sapiens) (UniProt P04637). The experiment is described as follows: TOX21_p53_BLA_p3_ratio: Tox21 HCT-116 p53 Agonism Beta-lactamase Assay, Ratio, Phase 3 (AID 2283596; active = hit-call score of the fitted dose curve at least 0.9, where 1 is the maximum). Summed up: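 Cells were seeded at 4000/well, rested 5 h at 37C, then dosed with DMSO compound solutions (217-fold dilution) for 16 h. CCF4-AM substrate was loaded for 2 h at room temperature, and the 460/530 nm emission ratio was fitted for gain of signal versus DMSO.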

Structures are written as SMILES. “And” between values parts separate entries of the source, which are not always exact repeats. Equal values may be shown once. Inconclusive results are not listed. More than one record can exist for a structure, and the calls need not agree. The source made the active and inactive calls. The calls were made as follows, unless noted: active = hit-call score of the fitted dose curve at least 0.9, where 1 is the maximum; inactive = score below 0.9.

For the compound `COc1ccc(OC(F)(F)F)cc1CN[C@H]1CCCN[C@H]1c1ccccc1`, the call in [1], in experiment [3], in experiment [4], in [5], in experiment [12] and in [14] was inactive. In [15], the compound was called inactive. Besides, the AC50 in experiment [2] was 81.2 µM (active); in experiment [6] it was 93.1 µM (active); in experiment [7] it was 77.7 µM (active); in experiment [8] it was 83.8 µM (active); in experiment [9], 89.9 µM (active); in [10], 73.6 µM (active). In addition, the AC50 in experiment [11] was 69.3 µM (active); in experiment [13], 62.1 µM (active).

`NC1CCCCC1`: the result in experiment [1], in [2], in [3], in experiment [4], in [5] and in experiment [6] was inactive. The call in [8], in [9], in [16], in experiment [10] and in experiment [17] was inactive.

As for `O=C1CCCCC1`, the outcome in experiment [1], in [2], in experiment [3], in experiment [4], in experiment [5] and in [8] was inactive. In addition, the compound was classed as inactive in [9], in experiment [10] and in [17]. In addition, in experiment [6], the half-maximal activity concentration (AC50) is 0.0538 µM (active).

Consider `C/C=C/C=C/C(=O)O`, for which the outcome in [1], in experiment [2], in experiment [3], in experiment [4], in experiment [5] and in experiment [6] was inactive. The compound was called inactive in [9], in experiment [16], in experiment [10] and in [17]. In addition, the AC50 in experiment [8] was 0.171 µM (active).

In the case of `CCc1nc(N)nc(N)c1-c1ccc(Cl)cc1`, the call in experiment [1], in [3], in experiment [4], in experiment [5], in experiment [6] and in [7] was inactive. Also, the compound was classed as inactive in experiment [8], in experiment [9], in experiment [17], in [11], in [18] and in experiment [14]. The result in experiment [15] was inactive. Further, the AC50 in [2] is 1.33 µM (active); in [10], 66.1 µM (active); in experiment [11], 17.2 µM (active) and 11.8 µM (active); in experiment [12], 46.1 µM (active) and 18.5 µM (active); in experiment [13] it was 18.3 µM (active) and 15.9 µM (active) and 10.4 µM (active); in [15], 15.3 µM (active).
